# Assay results taken from PubChem BioAssay (Tox21).
# Results filed as inconclusive are left out. Entries that show only a call come without a potency. Activity calls are given as the source filed them. Calls come from the whole dose curve; as a rule, active = well fitted activation curve with a large enough effect in the repeat runs; inconclusive = weak or mixed curves; inactive = no such curve, though single readings can be large or run the other way.
# Molecular target: Aryl hydrocarbon receptor (Homo sapiens) (UniProt P35869)
# Assay: qHTS assay to identify small molecule that activate the aryl hydrocarbon receptor (AhR) signaling pathway (AID 743085); note: nearly all actives have a fitted effect of over 15% in size;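 for activation: HG2L7.5c1 human HepG2 liver cells with stably integrated DRE-driven firefly reporter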
# Conditions: HepG2 AhR-luc (HG2L7.5c1), luciferase, 24 h; series mostly up to 70.3 µM
# Text: U.S. Tox21 Program National Center for Advancing Translational Sciences [NCATS] NIH Chemical Genomics Center [NCGC] U.S. Environmental Protection Agency [EPA] National Institutes of Environmental Health Sciences [NIEHS] National Toxicology Program [NTP] U.S. Food and Drug Administration [FDA] Tox21 Assay overview: The Aryl hydrocarbon Receptor (AhR), a member of the family of basic helix-loop-helix transcription factors, is crucial to adaptive responses to environmental changes. AhR mediates cellular responses to environmental pollutants such as aromatic hydrocarbons through induction of phase I and II enzymes but also interacts with other nuclear receptor signaling pathways. A cell based HepG2-AhR-luc assay (HG2L7.5c1 cell line, developed by Dr. Michael S. Denison, University of California at Davis, was used to assess the activation of AhR. HepG2 (human hepatocellular carcinoma) cells were stably transfected with an Ah receptor-responsive firefly luciferase reporter gene plasmid containing 20 dioxin responsive elements and luciferase reporter gene. Increased luciferase activity can be used to identify the compounds that induce AhR activation.
# Tox21 Assay Protocol Summary: 4000 cells in 5 uL/well were dispensed into white wall/solid bottom 1536-well plates using a Multidrop Combi (Thermo Fisher Scientific Inc., Waltham, MA) dispenser. After the assay plates were incubated at 37C for 5 h, 23 nL of compound or DMSO vehicle was transferred to the assay plates by a pintool station (Kalypsys, San Diego, CA). The plates were incubated at 37C for 24 hr. After 1 ul/well of CellTiter-Fluor reagent (Promega, Madison, WI) was added into the assay plates using a Flying Reagent Dispenser (FRD) (Aurora Discovery, CA), the assay plates were incubated at 37C for 30 min. The fluorescence intensity in the plates was measured using a ViewLux plate reader (PerkinElmer, Shelton, CT), followed by the addition of 4 uL of ONE-Glo Luciferase Assay reagent (Promega) using an FRD (Aurora Discovery). After the assay plates were incubated at room temperature for 30 min, luminescence intensity was measured using a ViewLux plate reader (Perkin Elmer).
# Potency is the fitted concentration of half-maximal effect.
# Aryl hydrocarbon receptor (Homo sapiens), sequence (P35869 whole entry, looked up): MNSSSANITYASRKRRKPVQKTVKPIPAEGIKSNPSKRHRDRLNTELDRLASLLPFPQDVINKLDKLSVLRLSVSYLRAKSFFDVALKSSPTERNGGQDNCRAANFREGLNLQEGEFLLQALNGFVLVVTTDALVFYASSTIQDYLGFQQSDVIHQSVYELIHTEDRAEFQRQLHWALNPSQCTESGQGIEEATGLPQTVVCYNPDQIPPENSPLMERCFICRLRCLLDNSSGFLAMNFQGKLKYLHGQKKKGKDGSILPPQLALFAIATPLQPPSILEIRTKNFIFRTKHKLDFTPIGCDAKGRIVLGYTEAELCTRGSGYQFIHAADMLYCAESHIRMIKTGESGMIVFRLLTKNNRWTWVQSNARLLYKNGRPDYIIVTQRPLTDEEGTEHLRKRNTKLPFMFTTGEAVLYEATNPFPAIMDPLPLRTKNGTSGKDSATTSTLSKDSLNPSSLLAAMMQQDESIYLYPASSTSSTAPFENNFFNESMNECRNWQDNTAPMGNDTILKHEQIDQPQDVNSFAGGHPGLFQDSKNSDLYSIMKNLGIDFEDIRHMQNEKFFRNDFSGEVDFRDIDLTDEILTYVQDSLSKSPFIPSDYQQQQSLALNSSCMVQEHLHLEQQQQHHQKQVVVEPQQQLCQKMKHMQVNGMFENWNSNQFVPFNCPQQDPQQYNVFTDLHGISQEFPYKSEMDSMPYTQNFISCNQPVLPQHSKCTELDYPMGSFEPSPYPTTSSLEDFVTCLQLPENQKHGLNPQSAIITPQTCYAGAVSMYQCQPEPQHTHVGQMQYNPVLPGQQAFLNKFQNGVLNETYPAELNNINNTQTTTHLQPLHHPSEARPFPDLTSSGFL
row,SMILES,Potency
1,O=C(O)CC(Cl)C(=O)O (stereo not given),inactive
2,CCCN(CCC)c1c([N+](=O)[O-])cc(S(C)(=O)=O)cc1[N+](=O)[O-],inactive
3,CC(C)(Cl)[N+](=O)[O-],inactive
4,C=CCOC(C)=O,inactive
5,CCCCCC[N+](=O)[O-],inactive
6,COC(=O)c1cncn1C(C)c1ccccc1 (stereo not given),inactive
7,CCCC(Cn1cncn1)c1ccc(Cl)cc1Cl (stereo not given),inactive
8,O=C(Nc1ccccc1)Nc1cnns1,15.3 µM (active)
9,NC(=O)CI,inactive
10,CS/C(C)=N/OC(=O)N(C)SN(C)C(=O)O/N=C(\C)SC,inactive
11,Cl/C=C\C[N+]12CN3CN(CN(C3)C1)C2,inactive
12,C[N+](C)(C)CCCl,inactive
13,CCOP(=O)(OCC)O/C(=C/Cl)c1ccc(Cl)cc1Cl,inactive
14,CO[C@@H]1[C@H](OC(=O)NC(=O)CCl)CC[C@]2(CO2)[C@H]1[C@@]1(C)O[C@@H]1CC=C(C)C,inactive
15,COCC(C)N(C(=O)CCl)c1c(C)csc1C (stereo not given),inactive
16,O=S1OC[C@@H]2[C@H](CO1)[C@]1(Cl)C(Cl)=C(Cl)[C@@]2(Cl)C1(Cl)Cl (stereo not given in full),inactive
17,O=C1CN=C(c2ccccc2)c2cc(Cl)ccc2N1CC1CC1,inactive
18,O=[Se]=O,inactive
19,CCCN(CCCl)c1c([N+](=O)[O-])cc(C(F)(F)F)cc1[N+](=O)[O-],inactive
20,C=C(C#N)CCC#N,inactive

row,SMILES,Potency
1,O=[N+]([O-])c1ccc(F)c([N+](=O)[O-])c1,inactive
2,CCOP(=S)(OCC)Oc1cc(Cl)c(Br)cc1Cl,9.69 µM (active)
3,COc1cc(CC(C)N)cc2c1OCO2 (stereo not given),inactive
4,O=C(CCl)c1ccc(Cl)cc1Cl,inactive
5,COc1c(C(C)(C)C)cc([N+](=O)[O-])c(C)c1[N+](=O)[O-],inactive
6,Cl/C=C\Cl,inactive
7,CCOP(=O)(OCC)SCCSCC,inactive
8,Clc1cc(Cl)c(Cl)c(Cl)c1,inactive
9,CCCCOC(=O)c1ccccc1C(=O)OCc1ccccc1,inactive
10,CN(C)c1ccc(N(C)C)cc1,61.3 µM (active)
11,C[C@@H]1CC[C@H]2[C@@H](C)C(=O)O[C@@H]3O[C@@]4(C)CC[C@@H]1[C@]32OO4,inactive
12,CN1[C@@H]2CC[C@H]1CC(OC(=O)c1cc(Cl)cc(Cl)c1)C2 (stereo not given in full),inactive
13,O=C1C(Cl)C(CCl)CN1c1cccc(C(F)(F)F)c1 (stereo not given),48.6 µM (active)
14,C/C(=C\c1ccccc1)[N+](=O)[O-],inactive
15,CC(c1ccc(O)cc1)(c1ccc(O)cc1)c1ccc(O)cc1,inactive
16,O=C(NC(=O)c1c(F)cccc1F)Nc1cc(Cl)c(Oc2ncc(C(F)(F)F)cc2Cl)c(Cl)c1,inactive
17,CN1C(=O)NC(=O)C(C)(C2=CCCCC2)C1=O (stereo not given),inactive
18,BrCCCCBr,inactive
19,C=COC(C)=O,inactive
20,CCC(Br)(CC)C(=O)NC(N)=O,inactive
